According to PubChem BioAssay (Tox21):
Where “and” joins values, the source holds several entries; their conditions need not be identical. Identical values can stand only once. Results filed as inconclusive are left out. Some compounds were tested as several samples or in several runs, with calls that do not always agree. Calls of active or inactive are those of the source. Unless noted, calls follow the shape of the dose curve; as a rule, active = well fitted curve in the direction sought with a large enough effect in the repeat runs; inconclusive = weak or mixed curves; inactive = no such curve, though single readings can be large; an effect the other way counts as inactive or inconclusive.

Key:
[1] = biological target: Peroxisome proliferator-activated receptor delta (Homo sapiens) (UniProt Q03181); experiment: qHTS assay to identify small molecule agonists of the peroxisome proliferator-activated receptor delta (PPARd) signaling pathway (AID 743212; calls by dose curve); conditions: HEK293H PPARd-UAS-bla, beta-lactamase FRET ratio, 17 h; series mostly up to 62.6 µM
Sequence of Peroxisome proliferator-activated receptor delta (Homo sapiens) (Q03181 whole entry, looked up): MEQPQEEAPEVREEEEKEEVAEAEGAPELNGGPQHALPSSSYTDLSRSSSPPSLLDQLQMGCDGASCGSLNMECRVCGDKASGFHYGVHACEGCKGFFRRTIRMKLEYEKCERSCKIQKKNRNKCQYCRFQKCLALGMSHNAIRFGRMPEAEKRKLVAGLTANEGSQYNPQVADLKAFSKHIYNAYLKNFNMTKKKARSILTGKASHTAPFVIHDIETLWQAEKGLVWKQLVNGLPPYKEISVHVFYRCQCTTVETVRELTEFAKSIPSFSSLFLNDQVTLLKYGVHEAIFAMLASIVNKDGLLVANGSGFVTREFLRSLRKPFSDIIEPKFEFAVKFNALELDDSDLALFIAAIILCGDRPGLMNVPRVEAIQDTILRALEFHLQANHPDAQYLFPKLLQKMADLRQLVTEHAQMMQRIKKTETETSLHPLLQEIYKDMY
Outline: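 Cells expressing a UAS-driven beta-lactamase reporter (PPARd-bla HEK293H) were given test compounds after a 5 h settle and kept at 37 C. Reporter activity was then measured as FRET fluorescence using LiveBLAzer B/G substrate.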

[2] = qHTS assay to identify small molecule antagonists of the peroxisome proliferator-activated receptor delta (PPARd) signaling pathway - cell viability counter screen (AID 743213); conditions: PPARd-bla HEK293H viability, CellTiter-Glo luminescence, 17 h; series mostly up to 62 µM; also: nearly all actives have a fitted effect of over 50% in size; also: potency is read from the fitted curve at half-maximal effect
Outline: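 PPARd-bla HEK293H cells were treated with compounds plus agonist L165041 (300 nM final) for 17 h at 37 C. Viability was then read in the same wells by CellTiter-Glo luminescence after 30 min at room temperature.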

[3] = biological target: Peroxisome proliferator-activated receptor delta (Homo sapiens) (UniProt Q03181); experiment: qHTS assay to identify small molecule antagonists of the peroxisome proliferator-activated receptor delta (PPARd) signaling pathway (AID 743215; active = well fitted inhibition curve with a large enough effect in the signal ratio in the repeat runs, not every such curve was filed as active; the % refers to the signal ratio;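 also: cells stimulated with agonist L165041 at 300 nM final during compound exposure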; also: potency is read from the fitted curve at half-maximal effect); conditions: HEK293H PPARd-UAS-bla, beta-lactamase FRET ratio, antagonist, 17 h; series mostly up to 62 µM
Outline: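 Here, a reporter line (HEK293H, beta-lactamase under a UAS) measures PPARd signaling. Compounds are tested against agonist L165041 at 300 nM final concentration over 17 h at 37 C, with fluorescence read after substrate.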

[4] = qHTS assay to identify small molecule agonists of the farnesoid-X-receptor (FXR) signaling pathway - cell viability counter screen (AID 743218); conditions: FXR-bla HEK293T viability, CellTiter-Glo luminescence, 16 h; series mostly up to 62.6 µM; also: nearly all actives have a fitted effect of over 45% in size; also: potency is read from the fitted curve at half-maximal effect
Outline: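 Quantitative HTS counter screen measuring ATP-based viability via CellTiter-Glo luminescence in HEK 293T cells carrying a UAS-driven beta-lactamase reporter, after 16 h compound exposure at 37 C.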

[5] = biological target: Bile acid receptor (Homo sapiens) (UniProt Q96RI1); experiment: qHTS assay to identify small molecule agonists of the farnesoid-X-receptor (FXR) signaling pathway (AID 743220; active = well fitted activation curve with a large enough effect in the signal ratio in the repeat runs, not every such curve was filed as active; the % refers to the signal ratio); conditions: HEK293T FXR-UAS-bla, beta-lactamase FRET ratio, 16 h; series mostly up to 62.6 µM
Sequence of Bile acid receptor (Homo sapiens) (Q96RI1 whole entry, looked up): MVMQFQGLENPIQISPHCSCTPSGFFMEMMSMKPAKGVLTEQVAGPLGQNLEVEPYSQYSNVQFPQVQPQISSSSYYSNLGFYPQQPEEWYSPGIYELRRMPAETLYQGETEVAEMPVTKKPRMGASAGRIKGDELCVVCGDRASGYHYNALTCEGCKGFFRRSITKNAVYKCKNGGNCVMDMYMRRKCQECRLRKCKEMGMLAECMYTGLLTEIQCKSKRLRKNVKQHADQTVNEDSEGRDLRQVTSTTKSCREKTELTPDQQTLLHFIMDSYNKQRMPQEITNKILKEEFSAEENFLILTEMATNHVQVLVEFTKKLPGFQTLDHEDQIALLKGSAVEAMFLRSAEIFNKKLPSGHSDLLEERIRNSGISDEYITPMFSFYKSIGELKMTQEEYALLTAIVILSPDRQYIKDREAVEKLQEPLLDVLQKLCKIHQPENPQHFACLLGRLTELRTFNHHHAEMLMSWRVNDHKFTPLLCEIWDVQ
Outline: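 FXR-UAS-bla HEK 293T cells carrying a UAS-driven beta-lactamase reporter were plated for 5 h at 37C/5% CO2, then exposed to DMSO-dissolved Tox21 10K compounds for 16 h at 37C. A LiveBLAzer B/G FRET substrate was loaded for 2 h at room temperature before fluorescence reading.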

[6] = qHTS assay to identify small molecule antagonists of the farnesoid-X-receptor (FXR) signaling pathway - cell viability counter screen (AID 743221; active = well fitted cell-killing curve with a large enough effect in the repeat runs, not every such curve was filed as active; also: nearly all actives have a fitted effect of over 50% in size; also: potency is read from the fitted curve at half-maximal effect); conditions: FXR-bla HEK293T viability, CellTiter-Glo luminescence, 16 h; series mostly up to 62.6 µM
Outline: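 Luminescence from CellTiter-Glo measures cytotoxicity in GeneBLAzer FXR-UAS-bla HEK 293T cells. Cells were exposed to compounds with 50 uM chenodeoxycholic acid (final) for 16 h at 37 C, in wells also used for the reporter readout.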

[7] = qHTS assay to identify small molecule agonists of the vitamin D receptor (VDR) signaling pathway - cell viability counter screen (AID 743224); conditions: VDR-bla HEK293T viability, CellTiter-Glo luminescence, 16 h; series mostly up to 62.6 µM; also: nearly all actives have a fitted effect of over 50% in size; also: potency is read from the fitted curve at half-maximal effect
Outline: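 CellTiter-Glo viability readout on VDR-bla cells, measured after 16 h of compound treatment at 37C in the same wells.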

[8] = biological target: Vitamin D3 receptor (Homo sapiens) (UniProt P11473); experiment: qHTS assay to identify small molecule antagonists of the vitamin D receptor (VDR) signaling pathway (AID 743223; active = well fitted inhibition curve with a large enough effect in the signal ratio in the repeat runs, not every such curve was filed as active; the % refers to the signal ratio; also: potency is read from the fitted curve at half-maximal effect); conditions: VDR-UAS-bla HEK293T, beta-lactamase FRET ratio, 16 h; series mostly up to 61 µM
Sequence of Vitamin D3 receptor (Homo sapiens) (P11473 whole entry, looked up): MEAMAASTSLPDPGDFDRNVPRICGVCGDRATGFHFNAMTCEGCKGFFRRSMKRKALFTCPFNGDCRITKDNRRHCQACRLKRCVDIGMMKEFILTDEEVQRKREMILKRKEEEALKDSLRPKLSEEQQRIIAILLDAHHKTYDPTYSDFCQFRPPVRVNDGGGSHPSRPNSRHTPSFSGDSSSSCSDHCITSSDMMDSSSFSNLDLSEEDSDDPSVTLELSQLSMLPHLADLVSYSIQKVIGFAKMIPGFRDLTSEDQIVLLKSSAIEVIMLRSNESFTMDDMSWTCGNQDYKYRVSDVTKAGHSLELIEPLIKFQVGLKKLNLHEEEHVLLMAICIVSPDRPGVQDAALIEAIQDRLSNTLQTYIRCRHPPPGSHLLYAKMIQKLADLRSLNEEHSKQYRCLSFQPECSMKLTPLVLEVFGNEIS
Outline: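 Antagonist mode uses 1alpha,25-dihydroxyvitamin D3 at 3 nM final as stimulus. VDR-bla cells receive compounds in DMSO, incubate 16 h at 37C, then a beta-lactamase FRET substrate for 2 h at room temperature before fluorescence measurement.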

[9] = biological target: Bile acid receptor (Homo sapiens) (UniProt Q96RI1); experiment: qHTS assay to identify small molecule antagonists of the farnesoid-X-receptor (FXR) signaling pathway (AID 743217; active = well fitted inhibition curve with a large enough effect in the signal ratio in the repeat runs, not every such curve was filed as active; the % refers to the signal ratio; also: potency is read from the fitted curve at half-maximal effect); conditions: HEK293T FXR-UAS-bla, beta-lactamase ratio, CDCA-stimulated, 16 h; series mostly up to 62.6 µM
Outline: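 Test compounds are pin-transferred onto FXR-bla HEK 293T cells, then chenodeoxycholic acid is added at 50 uM final. After 16 h at 37 °C, LiveBLAzer B/G substrate is applied for 2 h at room temperature and fluorescence read.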

[10] = biological target: Vitamin D3 receptor (Homo sapiens) (UniProt P11473); experiment: qHTS assay to identify small molecule agonists of the vitamin D receptor (VDR) signaling pathway (AID 743222; calls by dose curve); conditions: HEK293T VDR-UAS-bla, beta-lactamase FRET ratio, 16 h; series mostly up to 63.5 µM
Outline: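 Tox21 cell reporter format: VDR-bla line, 16 h compound exposure in 5% CO2 at 37C, then fluorescence intensity after 2 h with LiveBLAzer B/G FRET substrate.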

Measured: Potency

Clc1ccc(C(c2ccccc2Cl)C(Cl)Cl)cc1 (stereo not drawn)
inactive: [1] | [2] | [3] | [4] | [5] | [6]

CCN=c1cc2oc3cc(NCC)c(C)cc3c(-c3ccccc3C(=O)OCC)c-2cc1C
inactive: [1] | [5]
active: [2] 38.8 µM and 24.5 µM | [4] 48.8 µM and 38.9 µM | [6] 54.7 µM and 54.9 µM | [7] 27.4 µM and 24.5 µM

CN1CCN(C2Cc3ccccc3Sc3ccc(Cl)cc32)CC1 (stereo not drawn)
active: [4] 26.6 µM | [6] 29.8 µM
inactive: [1] | [5] | [8]

CCCCCCC(C)OC(=O)COc1nc(F)c(Cl)c(N)c1Cl (stereo not drawn)
inactive: [1] | [3] | [4] | [6]
active: [7] 43.6 µM

CCNc1nc(NC(C)CC)nc(OC)n1 (stereo not drawn)
inactive: [1] | [4] | [5] | [6] | [8]

COC(=O)CC(C)CCC=C(C)C (stereo not drawn)
not listed: [2] | [3] | [5]
inactive: all other assays above

CC(O)C#CC(C)O (stereo not drawn)
inactive: [1] | [2] | [4] | [6]

CCCN(CCc1cccs1)[C@H]1CCc2c(O)cccc2C1
inactive: [1] | [2] | [3] | [6]

CCCCNc1c(C(=O)OCC)c(C)nc2c1cnn2CC
inactive: [1] | [2] | [3] | [4] | [6] | [10]

CCCCCCCC/C=C\CCCCCCCC(=O)NCc1ccc(O)c(OC)c1
active: [2] 18.8 µM | [9] 29.8 µM | [4] 29.8 µM | [8] 26.8 µM | [7] 33.5 µM
inactive: [1] | [5]

CCN(CC)CCOC(=O)C1(C2CCCCC2)CCCCC1
inactive: [1] | [2] | [4] | [6] | [8] | [7]

CC(C)N=C(N)/N=C(\N)Nc1ccc(Cl)cc1
active: [2] 11.9 µM
inactive: [1] | [9] | [5] | [10] | [7]

Cn1cnc2ncnc(N)c21
not listed: [5] | [7] | [9]
inactive: all other assays above

SCCCCCCCCS
inactive: all assays above

CCc1cccc(C)c1
inactive: all assays above

Cc1ccc2ccc3cccc4ccc1c2c34
inactive: [1] | [2] | [3] | [4] | [5] | [6]

CC1(C)C(=O)N(Br)C(=O)N1Br
not listed: [2] | [8]
inactive: all other assays above

CCN(CC)CCCN(c1ccccc1)C1Cc2ccccc2C1
inactive: [1] | [3] | [4] | [6] | [10] | [8]

CC(C)(C)CC(C)(C)c1ccccc1O
inactive: [1]
active: [2] 39.1 µM | [6] 43.9 µM | [8] 43.9 µM

CCCCCCOc1ccc(O)cc1
inactive: [1] | [3] | [4] | [6] | [10]

Cc1cn[nH]c1
inactive: [1] | [3] | [4] | [6] | [7]

O=Cc1ccc(F)cc1
not listed: [2] | [8]
inactive: all other assays above

ClC/C=C\CCl
inactive: [1] | [2] | [3] | [6] | [8] | [7]

CSc1ccc2c(c1)N(CCC1CCCCN1C)c1ccccc1S2 (stereo not drawn)
active: [2] 21.8 µM and 13.3 µM | [3] 26.6 µM | [4] 21.8 µM and 16.8 µM | [6] 38.7 µM and 29.8 µM
inactive and 26.6 µM (active): [7]
inactive: [1] | [10]

CCCCCCOc1cc(C)c(O)c(C)c1C
inactive: [1] | [3] | [4] | [8]
active: [7] 39.4 µM

CCCCOc1ccc(C(=O)CCN2CCCCC2)cc1
inactive: [1] | [2] | [3] | [9] | [4] | [5]

CCCCCCCCCCCCCCCC
inactive: [1] | [2] | [3] | [4] | [6]

O=Nc1ccc(NO)cc1
inactive: [1] | [2] | [4] | [6] | [7]

CCCCCCCCCCCCCCNCCO
not listed: [2] | [5] | [9]
inactive: all other assays above

CN(Cc1cc(Br)cc(Br)c1N)C1CCCCC1
active: [7] 26.6 µM
inactive: [1] | [2] | [3] | [5] | [6]
